assay: binders from COS7 lysate, DM2A8 probe, primary screen, torsin A project, cell lysate, small-molecule microarray, fluorescence 635/667 (AID 1065); details: higher = more signal, COS7 lysate expressing mutant human TOR1A

| Structure (SMILES) | composite z-score |
| --- | --- |
| C=CC[C@@]1(C(=O)N2CCOCC2)N=C(c2ccc(OCCCO)cc2)O[C@@H]1c1ccccc1 | 1.2 |
| COc1ccc([Si](C)(C)[C@@H]2[C@@H](CCO)O[C@]3(C(=O)N(Cc4ccc(NC(=O)[C@H](C)O)cc4)c4ccccc43)[C@H]2C)cc1 | 0.395 |
| COc1ccc([Si](C)(C)[C@H]2[C@H](CC(=O)N(CCO)Cc3ccccc3)O[C@@]3(C(=O)N(C)c4ccccc43)[C@@H]2C)cc1 | 0.919 |
| NC(=O)[C@H]1[C@@H]2C(=O)O[C@@H](c3ccccc3)[C@@H](c3ccccc3)N2[C@@H](c2ccc(O)cc2)[C@]12C(=O)Nc1ccc(C#CCCO)cc12 | -0.831 |
| CO[C@H]1O[C@H](CO)[C@@H](OC(=O)Nc2ccc3c(c2)OCO3)[C@H](OC(=O)Nc2ccccc2)[C@@H]1OC(=O)Nc1ccccc1 | 0.215 |
| CC(C)(C)OC(=O)CC[C@@]1(C(=O)NCc2ccccc2)N=C(c2ccc(OCCCO)cc2)O[C@@H]1c1ccccc1 | 1.96 |
| C[C@@H]1CC[C@H]2C(=O)N3CCC[C@H]3C(=O)N2[C@H]1c1ccc(Br)cc1 | 0.0769 |
| C=CCNC(=O)[C@H]1[C@@H]2C(=O)O[C@@H](c3ccccc3)[C@@H](c3ccccc3)N2[C@@H](c2ccc(O)cc2)[C@]12C(=O)Nc1ccc(C#CCNC(N)=O)cc12 | -0.0883 |
| O=C(NCc1ccccc1)[C@@]1(Cc2ccccc2)COC(c2ccc(OCCCO)cc2)=N1 | 0.0094 |
| COc1ccc(C(=O)Nc2ccc(CN3C(=O)[C@]4(O[C@H](CCn5cc(CCO)nn5)[C@@H]([Si](C)(C)c5ccc(OC)cc5)[C@@H]4C)c4ccccc43)cc2)cc1 | 0.259 |
| O=C1C2C=CC(C(O)c3ccccc3)N(n3cnnc3)C2C(=O)N1Cc1ccccc1 (stereo unspecified) | -0.399 |
| O=C1c2ccccc2[C@](Cc2ccccc2I)(C(=O)NCC(F)(F)F)[C@H](c2ccc(CO)cc2)N1Cc1ccccc1C(F)(F)F | 0.57 |
| COCCCNC(=O)[C@@]1(Sc2ccc(C)cc2)CC(=O)N(Cc2cc(C(F)(F)F)cc(C(F)(F)F)c2)[C@@H]1c1ccc(CO)cc1I | -0.181 |
| CC1CC/C=C\[C@H]2OC34C=CCN(Cn5nnc6ccccc65)C(=O)[C@H]3N(C(C)CO)C(=O)[C@@H]4C2C(=O)O1 (stereo partly specified) | -1.38 |
| COCCOC(=O)N1C(=O)[C@@]2(c3cc(C#CCNC(N)=O)ccc31)[C@H](C(=O)N1CCCCCCC1)[C@H]1C(=O)O[C@H](c3ccccc3)[C@H](c3ccccc3)N1[C@@H]2c1ccccc1OCCO | 0.288 |
| CO[C@H]1COC(=O)CC=C[C@H](C)[C@@H](OC)COC(=O)CC=C[C@@H]1C | 1.7 |

| Structure (SMILES) | composite z-score |
| --- | --- |
| C=CCNC(=O)[C@H]1[C@@H]2C(=O)O[C@@H](c3ccccc3)[C@@H](c3ccccc3)N2[C@@H](c2ccccc2OCCO)[C@]12C(=O)N(C(=O)OCCOC)c1ccc(C#CCC(C(=O)OC)C(=O)OC)cc12 | 0.864 |
| CCc1cccc(NC(=O)O[C@H]2[C@H](OC(=O)Nc3ccccc3)[C@@H](OC(=O)Nc3ccccc3)[C@@H](OC)O[C@@H]2CO)c1 | 0.624 |
| O=C1O[C@@H](c2ccccc2)[C@@H](c2ccccc2)N2[C@@H](c3ccccc3OCCO)[C@]3(C(=O)Nc4ccc(C#CC5=CCCCC5)cc43)[C@@H](C(=O)O)[C@H]12 | 0.416 |
| O=C1C[C@@](C(=O)NCCN2CCOCC2)(c2ccc([N+](=O)[O-])cc2)[C@@H](c2ccc(CO)cc2)N1C1CCCCC1 | 0.657 |
| C[C@H]1NC(=O)[C@@H](C)NC(=O)[C@@]23C(=O)N[C@@H](Cc4ccccc4)C2[C@H](C)[C@@]2(C)O[C@H]2C3/C=C/C/C=C\CNC1=O (stereo partly specified) | -0.0794 |
| CCC#CCN(Cc1ccccc1Br)[C@H](/C=C/c1ccccc1)[C@@H](O)Cc1ccccc1 | -0.387 |
| C=C(COC)/C(=C/C[C@@H](OC(C)=O)c1cccc(OCCO)c1)c1cc(C(=O)OC)ccc1OC | 0.361 |
| O=C/C=C/c1ccccc1Cl | -0.0907 |
| Cc1ccc(S(=O)(=O)c2cc3oc2CC[C@@H](CO)NC(=O)N(C)Cc2cn(nn2)C[C@H](Cc2ccccc2)NC3=O)cc1 | 0.345 |
| O=C1O[C@H](c2ccccc2)[C@H](c2ccccc2)N2[C@H]1[C@@H](C(=O)Nc1nc3ccccc3s1)[C@]1(C(=O)Nc3ccc(C#CC4=CCCCC4)cc31)[C@H]2c1ccccc1OCCO | 0.255 |
| C=CCC1=C[C@H]2[C@H]([C@@H]3C=C[C@]2(CC=C)C(=O)[C@]32CO2)[C@@]2(CO2)C1=O | 1.28 |
| CC(C)N1CC=CC23O[C@@H]4/C=C\CCCOC(=O)C4[C@H]2C(=O)N(CCO)[C@@H]3C1=O (stereo partly specified) | -0.158 |
| C=CCC(OC(C)=O)[C@@H]1[C@@H](N(Cc2cc3ccccc3o2)C(=O)Cc2ccc(F)cc2)c2cc(OCCCO)ccc2N1C(=O)c1ccc(-c2ccccc2)cc1 (stereo partly specified) | -0.103 |
| C=CCc1cccc([C@H]2N[C@H](C(=O)O)CC[C@@H]2C)c1 | 0.604 |
| CCOC(=O)C[C@H]1[C@H](OC(=O)Cc2ccc3c(c2)OCO3)[C@@H](NC(=O)c2ccc3ccccc3c2)c2cc(OCCCO)ccc2N1C(=O)Cc1ccc(OC)cc1 | 0.237 |
